Bioassay records from PubChem.
The full list was thinned out, with hits kept by preference.
CBX7 AlphaScr: inhibitors of human CBX7 binding to H3K27me3 peptide; O95931; AlphaScreen His6-CBX7 / biotin-H3K27me3 peptide binding; stronger effect = lower value; normalised signal (fraction of DMSO) (no concentration beside the values); hit rate 1.1% among 66,000; AID 1224903; in the data active = normalised signal below about 0.5
Target sequence (O95931 whole entry, looked up): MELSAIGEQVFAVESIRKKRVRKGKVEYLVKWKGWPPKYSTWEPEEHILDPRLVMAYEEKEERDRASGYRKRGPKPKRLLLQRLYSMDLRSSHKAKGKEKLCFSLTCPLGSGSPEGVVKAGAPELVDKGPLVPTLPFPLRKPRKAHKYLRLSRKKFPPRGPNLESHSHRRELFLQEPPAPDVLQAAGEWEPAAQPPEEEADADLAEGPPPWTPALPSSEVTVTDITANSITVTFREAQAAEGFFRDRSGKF
Starred values were filed as active, the others as inactive; ! = a repeat was not active.

SMILES	CBX7 AlphaScr
COc1ccc(-c2cc(CCCC(=O)N3CCN(c4ccccc4)CC3)no2)cc1	0.97
COc1ccc(-c2nc(-c3cccc4ccccc34)[nH]c2-c2ccc(OC)cc2)cc1	0.83
COc1ccc(NC(=O)CSc2nccn2-c2ccc(OC)cc2)cc1	0.86
Cc1ccc(S(=O)(=O)c2cn(CC(=O)Nc3ccc(C)c(Cl)c3)c3ccccc3c2=O)cc1C	0.96
Cc1ccn2c(-c3csc(Nc4ccccc4Cl)n3)c(C)nc2c1	0.83
CCN(CCCNC(=O)c1cc2c(-c3cccc(OC)c3)nn(C)c2s1)c1ccccc1	0.82
CCN(CC)CCCC(C)Nc1nc(/C=C/c2ccccc2)nc2cc(Cl)ccc12 (stereo unspecified)	2.5
CC1CCc2oc3ccc(NS(=O)(=O)c4cccs4)cc3c2C1 (stereo unspecified)	0.64
O=C(NC1CCCCC1)c1c[nH]c2ccc(S(=O)(=O)Nc3cccc(C(F)(F)F)c3)cc2c1=O	0.69
COc1ccc(OCc2nc(C#N)c(N3CCOCC3)o2)cc1	1
Cc1ccccc1OCc1nc(C#N)c(N2CCCCC2)o1	0.71
Cc1ccc(NC(=O)CN(c2ccc(C(C)C)cc2)S(=O)(=O)c2cccnc2)cc1	1.1
CCCc1nnc(NC(=O)CC(NC(=O)C(F)(F)F)c2ccccc2)s1 (stereo unspecified)	1.3
COc1cccc(-c2nnc(NC(=O)c3ccc(S(=O)(=O)N(C)Cc4ccccc4)cc3)o2)c1	0.1*
CS(=O)(=O)N1CCC(C(=O)NCc2ccccc2Cl)CC1	1
O=C(C1CCC(Cn2c(=O)[nH]c3ccccc3c2=O)CC1)N1CCN(c2cccc(Cl)c2)CC1 (stereo unspecified)	0.81
Oc1ccc(-c2nc(-c3ccccc3)c(-c3ccccc3)[nH]2)cc1	0.42*!
CCCCN(CC)S(=O)(=O)c1ccc(C(=O)Nc2ccccc2-c2nc3ccccc3s2)cc1	1.1
O=C(Nc1nc(-c2ccncc2)cs1)c1cccc(Oc2ccccc2)c1	0.92
CCOC(=O)c1cnc2c(C)cccc2c1Nc1ccc(N(CC)CC)cc1	0.12*
COc1ccc(OC)c(NC(=O)CSc2nc3ccc(N)cc3s2)c1	1
COc1ccccc1C(=O)NCCc1c(C)[nH]c2ccc(OCc3ccccc3)cc12	0.44*
COc1nc(OC)nc(-n2cnc(NC(=O)Nc3ccc(Cl)cc3)n2)n1	0.25*
CCOc1ccc2nc(N3CCCC(C(=O)Nc4ccc(CN5CCC(C)CC5)cc4)C3)sc2c1 (stereo unspecified)	0.97
O=C(Nc1ccc2c(c1)OCCO2)c1ccc(CNc2c(N3CCCCC3)c(=O)c2=O)cc1	1.3
SMILES	CBX7 AlphaScr
O=C(NC1CCCCCC1)C1CCCN(S(=O)(=O)c2cccnc2)C1 (stereo unspecified)	1
COc1cc(S(=O)(=O)NCCc2c(C)[nH]c3ccc(C)cc23)c(C)cc1C	0.35*
CCc1cccc(N2C(=O)Cn3cccc3C2C(=O)NC2CCCC2)c1 (stereo unspecified)	0.98
Cc1cc(C)c(NC(=O)CSc2nccn2-c2ccc(F)cc2)c(C)c1	1.1
CCc1nc2ccccc2c(NC(=O)CN2CCN(C)CC2)c1C	0.053*
CCC1CCCCN1S(=O)(=O)c1ccc(C(=O)Nc2nnc(C)o2)cc1 (stereo unspecified)	0.094*
COc1cccc(-n2ccnc2SCC(=O)Nc2cccc(C(F)(F)F)c2)c1	0.92
CCN1CCN(c2oc(COc3ccccc3)nc2C#N)CC1	0.95
CCS(=O)(=O)NC(C)C(c1cccs1)N1CCN(c2ccc(OC)cc2)CC1 (stereo unspecified)	0.83
COc1ccc(OC)c(Nc2nc(-c3ccc(C)cc3)cs2)c1	0.77
Cc1ccc(Nc2c(-c3ccccn3)nc3cc(C)ccn23)cc1	0.00096*
CCCCN(CC)S(=O)(=O)c1ccc(C(=O)Nc2nnc(COC)o2)cc1	0.062*
COc1ccc(OC)c(CNC(=O)CCCc2cn(C)c3ccccc23)c1	0.46*
CCCn1cc(C2CC(=O)N(c3ccccc3C)C2=O)c2ccccc21 (stereo unspecified)	0.46*
CCOC(=O)c1cc(-c2ccccc2)n(CCC(=O)Nc2cc(C)ccc2OC)c1C	1.1
CCN(CC)c1ccc(Nc2nc(-c3c(C)nc4ccccn34)cs2)cc1	0.076*
CCc1cc2c(=O)c(-c3ccc4c(c3)OCCO4)c(C)oc2cc1OCC(=O)O	1
Cc1ccccc1OCc1nc(C#N)c(N2CCCCCC2)o1	0.47*
CCCNC(=O)CSCc1cnn(-c2ccccc2)c1-n1cccc1	1.1
COc1cc2c(C(=O)NCCCN3CCC(C)CC3)cn(CC(C)C)c(=O)c2cc1OC	1.1
Cc1ccc(-c2csc(Nc3ccc(S(N)(=O)=O)cc3)n2)cc1C	0.89
CCOC(=O)N1CCc2c(sc(NC(=O)c3ccc(S(=O)(=O)N(C)C)cc3)c2C(=O)OC)C1	1.1
CCc1nnc(NC(=O)c2ccc(S(=O)(=O)N(C)C3CCCCC3)cc2)o1	0.065*
COCc1nnc(NC(=O)c2ccc(S(=O)(=O)N(C)c3ccccc3)cc2)o1	0.71
CCc1ccc2oc(-c3cccc(NC(=O)c4ccc(C)cc4)c3)nc2c1	1.1
SMILES	CBX7 AlphaScr
CCCSc1oc(-c2cccs2)nc1S(=O)(=O)c1ccc(Br)cc1	1
Cc1cccc(Nc2nc(-c3ccncc3)cs2)c1	0.72
O=C1C2C3C=CC(C3)C2C(=O)N1c1c[nH]c(=O)[nH]c1=O (stereo unspecified)	1
COc1ccc(-c2nn(C)c3sc(C(=O)NC4CCCCC4)cc23)cc1OC	0.97
NS(=O)(=O)c1ccc(Nc2nnc(-c3ccc(O)cc3)c3ccccc23)cc1	0.85
CCCOc1ccc(-c2nc(Oc3ccc(C(=O)OC)cc3)c3ccccc3n2)cc1	1.1
CC(=O)N1CCc2cc(S(=O)(=O)NCCC(=O)NCc3ccc(C(=O)O)cc3)ccc21	1
Cc1nc2sccn2c1-c1csc(Nc2ccc(Cl)cc2)n1	0.75
Cc1ccc(Cl)cc1N1CCN(C(=O)CCCCn2c(=O)[nH]c3ccccc3c2=O)CC1	0.78
CC(Oc1ccccc1)C(=O)N1CC(=O)Nc2ccc(Br)cc2C1c1ccccc1 (stereo unspecified)	1
CCOc1ccc(-n2ccnc2SCC(=O)Nc2cc(Cl)ccc2OC)cc1	1.1
Cc1ccccc1Nc1c(-c2ccc(N(C)C)cc2)nc2cccc(C)n12	0.46*
Cc1ccccc1Nc1nc(-c2ccccc2)nc2ccccc12	1.1
COc1cccc(-c2nc(C(=O)NCc3ccc(Cl)cc3)c(C)o2)c1	0.96
CCOc1ccc(Nc2nc(-c3ccc(OC)cc3)c(-c3ccccc3)s2)cc1	0.81
CC(NS(=O)(=O)c1ccc(F)cc1)C(c1cccs1)N1CCN(c2ccccc2)CC1 (stereo unspecified)	0.86
O=C(Nc1ccc(-c2csc(-c3ccccc3)n2)cc1)c1cccnc1	0.99
Cc1ccccc1Nc1c(-c2ccccn2)nc2ccccn12	0.13*
Cc1cccc2c3c([nH]c12)CCN(Cc1ccccc1)C3	0.88
Cc1ccc(NC(=O)C(=O)NCCCn2ccnc2)cc1Cl	0.91
CCN(CCCNC(=O)Cc1cn(C)c2ccccc12)c1cccc(C)c1	0.32*
O=C(Nc1nnc(C2CC2)o1)c1ccc(S(=O)(=O)N2CCCc3ccccc32)cc1	0.69
CC1(C)CC(=O)N(CC(=O)NCc2ccccc2)c2ccccc2S1	1
COc1ccc(C(=O)Nc2nnc(-c3ccccc3)o2)cc1OC	0.61
COc1ccc(-n2ccnc2SCC(=O)Nc2cc(Cl)ccc2OC)cc1	1.1
SMILES	CBX7 AlphaScr
COc1cccc(Nc2nc(-c3ccc(C)cc3)cs2)c1	0.67
O=C(Nc1ccc2[nH]c(=O)[nH]c2c1)C1COc2ccccc2O1 (stereo unspecified)	1
O=C(COc1ccccc1)Nc1c2c(nn1-c1cccc(Cl)c1)CSC2	1.1
CCN1C(=O)c2ccccc2S(=O)(=O)c2ccc(C(=O)NCCN3CCCCC3C)cc21 (stereo unspecified)	0.99
COc1ccc(-n2cnc3cc(NS(=O)(=O)c4ccccc4)ccc32)cc1	0.77
Cc1ccc2nc3c(c(N)c2c1)CCN3c1ccccc1	1.1
O=C(C1CCC1)N1CCc2cc(S(=O)(=O)Nc3cccc(C(F)(F)F)c3)ccc21	0.99
